High-throughput results deposited in PubChem by NMMLSC.
VLA-4 antagonist = inhibitors of LDV-FITC binding to Mn2+-activated VLA-4, primary screen, Jurkat cells; Integrin alpha-4 (Homo sapiens), P13612; LDV-FITC binding with Mn2+, flow cytometry; 100% = Mn2+-driven binding gain fully reversed; inhibition, % at 10 µM (by protocol); 24,000 compounds, 0.2% hits; AID 529, 2006;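 active = inhibition above 50%; inconclusive = compound itself fluorescent, judged against control cell fluorescence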
FPR ligand = human FPR ligands by binding competition, primary screen, cell-based, FPRL1 counter-screen, flow cytometry; FPR-expressing cells, fluorescent ligand binding; inhibition, % (concentration not given with the values); 24,000 compounds, 0.74% hits
Autofluor Jurkat = compound autofluorescence on Jurkat cells, primary screen, artefact control for VLA-4 allosteric ligand project, cell-based, flow cytometry; hits give high values; 1 = vehicle-only cell background; fluorescence ratio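 (tested at 10 µM compound in the well)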; 24,000 compounds, 0.61% hits;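 active = fluorescence ratio above 2.44, which is 1 plus 3 SD of all ratios; inconclusive = signal too bright to measure linearly, ratio around 10 or more; inactive = fluorescence ratio below 2.44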;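 note: green fluorescence of cells measured with 488 nm excitation and 530 nm emission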
FPRL1 binder = human FPRL1 ligands by binding competition, primary screen, cell-based, FPR counter-screen, flow cytometry | N-formyl peptide receptor 2 (Homo sapiens), P25090 | FPRL1-expressing cells, fluorescent ligand binding inhibition | 24,000 compounds, 0.3% hits | AID 441, 2006 | inhibition, % (test concentration not listed)
VLA-4 agonist = enhancers of LDV-FITC binding to VLA-4 integrin, primary screen, Jurkat cells, flow cytometry | activation, % at 10 µM (by protocol) | 24,000 tested, under 10 active | AID 528, 2006;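 active = fluorescent ligand binding to cells raised by more than 40% of the manganese-induced maximum; inconclusive = compound's own fluorescence above 85% of the ligand control signal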
Large screens that a line does not name were inactive. An excerpt weighted towards active compounds, which were near 1.4% of everything screened. Cut-off read from the data, not from the text of the source, unless noted: active = inhibition above about 30%; inconclusive = no clear call, values can overlap the other calls; inactive = below that.

O=c1c2ccccc2[se]n1-c1ccccc1	VLA-4 agonist 40.0
CC1OC(NCCc2ccccc2)C(O)C(O)C1O (stereo not drawn)	VLA-4 antagonist inconclusive, VLA-4 agonist inconclusive
